Assay results: PubChem BioAssay AID1159580 (chemical genetic matrix, 2015)
Values joined by “and” are separate entries in the source; they are usually repeats but may differ in a detail not shown here. Equal values may be shown once. Among all 5,500 compounds or so, about 2,000 (36%) were called active. About 18% were inconclusive and are not listed. Rule as the data show it: active = normalized growth mostly below about 0.91 (no sharp cut-off); inconclusive = no clear call, values can overlap the other calls; inactive = mostly above about 0.92. Some of the results follow.

Assay: chemical genetic growth profiling, strain panel (AID 1159580);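 also: tested at 20 µM; growth read once vehicle control cultures reached saturation at 30 °C; 1 = growth at the plate median or of vehicle wells; lower values mean less growth of the strain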
Details: S. cerevisiae deletion strains, growth OD

Measured: normalized growth

O=c1cc(-c2ccc(O)cc2)oc2cc(O[C@@H]3O[C@H](CO)[C@@H](O)[C@H](O)[C@H]3O[C@@H]3OC[C@](O)(CO)[C@H]3O)cc(O)c12
inactive: locus YAL013W, strain DEP1, active compounds read low 1.01 | locus YAL021C, strain ccr4, active compounds read low 0.998 | locus YAL026C, strain drs2, active compounds read low 1 | locus YAL030W, strain snc1, active compounds read low 1 | locus YBL061C, strain skt5, active compounds read low 1.02 | locus YBR009C, strain hhf1, active compounds read low 1.01 | locus YBR021W, strain FUR4, active compounds read low 0.99 | locus YBR023C, strain chs3, active compounds read low 1.01 | locus YBR171W, strain sec66, active compounds read low 0.982 | locus YBR229C, strain ROT2, active compounds read low 1.01 | locus YBR231C, strain swc5, active compounds read low 1.01 | locus YBR279W, strain paf1, active compounds read low 1.01 | locus YCL011C, strain gbp2, active compounds read low 1.01 | locus YCL016C, strain dcc1, active compounds read low 1 | locus YCL029C, strain bik1, active compounds read low 0.985 | locus YCL061C, strain MRC1, active compounds read low 1.01 | locus YCL069W, strain vba3, active compounds read low 0.994 | locus YCR088W, strain abp1, active compounds read low 0.998 | locus YDL005C, strain med2, active compounds read low 1 | locus YDL035C, strain GPR1, active compounds read low 1.01 | locus YDL040C, strain nat1, active compounds read low 0.997 | locus YDL074C, strain BRE1, active compounds read low 1.02 | locus YDL101C, strain DUN1, active compounds read low 1.02 | locus YDL134C, strain PPH21, active compounds read low 1.03 | locus YDL185W, strain tfp1, active compounds read low 0.981 | locus YDL192W, strain arf1, active compounds read low 0.998 | locus YDR001C, strain nth1, active compounds read low 1 | locus YDR069C, strain doa4, active compounds read low 1.01 | locus YDR101C, strain arx1, active compounds read low 0.963 | locus YDR137W, strain rgp1, active compounds read low 1.01 | locus YDR159W, strain sac3, active compounds read low 1.01 | locus YDR162C, strain NBP2, active compounds read low 1.03 | locus YDR195W, strain ref2 0.991 | locus YDR297W, strain sur2, active compounds read low 1.01 | locus YDR318W, strain mcm21, active compounds read low 1.01 | locus YDR334W, strain swr1, active compounds read low 1.01 | locus YDR335W, strain msn5, active compounds read low 1.01 | locus YDR388W, active compounds read low 0.981 | locus YDR392W, strain spt3, active compounds read low 1.01 | locus YDR502C, strain sam2, active compounds read low 0.993 | locus YEL003W, strain gim4, active compounds read low 1.01 | locus YEL037C, strain rad23, active compounds read low 0.999 | locus YEL061C, strain CIN8 (second series), active compounds read low 1 | locus YEL061C, strain CIN8, active compounds read low 1.01 | locus YER015W, strain faa2, active compounds read low 1.01 | locus YER016W, strain bim1, active compounds read low 1.01 | locus YER110C, active compounds read low 0.984 | locus YER111C, strain swi4, active compounds read low 1 | locus YER155C, strain BEM2 (second series), active compounds read low 1.02 | locus YER155C, strain BEM2, active compounds read low 1.01 | locus YER167W, strain BCK2, active compounds read low 1.01 | locus YFR010W, strain ubp6, active compounds read low 1.02 | locus YGL078C, strain dbp3, active compounds read low 0.997 | locus YGL086W, strain mad1, active compounds read low 0.984 | locus YGL167C, strain pmr1, active compounds read low 1.01 | locus YGL173C, strain kem1, active compounds read low 1.02 | locus YGL227W, strain vid30, active compounds read low 0.994 | locus YGL240W, strain doc1, active compounds read low 1.01 | locus YGL248W, strain PDE1, active compounds read low 1.05 | locus YGL253W, strain hxk2, active compounds read low 0.998 | locus YGR135W, strain pre9, active compounds read low 0.989 | locus YGR252W, strain gcn5, active compounds read low 1.04 | locus YHR013C, strain ard1, active compounds read low 0.988 | locus YHR027C, strain rpn1, active compounds read low 1.01 | locus YHR030C, strain SLT2, active compounds read low 1.01 and 0.992 | locus YHR079C, strain IRE1 (second series), active compounds read low 0.982 | locus YHR079C, strain IRE1, active compounds read low 0.983 | locus YHR094C, strain hxt1, active compounds read low 0.984 | locus YHR129C, strain ARP1, active compounds read low 1.01 | locus YHR142W, strain chs7, active compounds read low 1.01 | locus YHR200W, strain rpn10, active compounds read low 0.995 | locus YIL066C, strain RNR3, active compounds read low 1.02 | locus YIL073C, strain SPO22, active compounds read low 1.01 | locus YIL125W, strain kgd1, active compounds read low 0.989 | locus YIR030C, strain dcg1, active compounds read low 1 | locus YJL092W, strain hpr5, active compounds read low 1 | locus YJL095W, strain BCK1 (second series), active compounds read low 1.01 | locus YJL095W, strain BCK1, active compounds read low 1.06 and 1.01 | locus YJL115W, strain asf1, active compounds read low 0.99 | locus YJL129C, strain trk1, active compounds read low 0.998 | locus YJL134W, strain LCB3, active compounds read low 1.01 | locus YJL154C, strain vps35, active compounds read low 1 | locus YJL164C, strain tpk1, active compounds read low 1.02 | locus YJL166W, strain qcr8, active compounds read low 1.01 | locus YJL168C, strain set2, active compounds read low 0.994 | locus YJL187C, strain SWE1 (second series), active compounds read low 1.02 | locus YJL187C, strain SWE1, active compounds read low 1.01 | locus YJR043C, strain POL32, active compounds read low 1.03 | locus YJR066W, strain TOR1, active compounds read low 0.982
